Hit rate of the full screen: of about 93,000 compounds, about 180 (0.19%) were called active.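 The calls were made as follows: active = activation above the screen mean plus 3 SD, with well images confirming the hit on visual review (cut at about 28% in these data, passing the limit was not always enough); inconclusive = activation above that limit but images do not confirm it; inactive = activation not above that limit.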 The full list was thinned out, with actives kept by preference.

The nature of this experiment: potentiators of TNFa-induced VCAM1 expression, primary screen, imaging, HUVEC, TNFa stimulus, immunofluorescence (AID 808).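 Also: signal is the number of cytoplasmic VCAM-1 stained grains per positive cell.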 The settings on record: HUVEC TNFa-stimulated VCAM-1 immunofluorescence, high-content imaging; at 2 µM; hits give high values; scaled per plate to unstimulated/TNFa-only wells.
Turning to `Cc1ccc(S(=O)(=O)NCCSC(C)(C)C)cc1`, the activation is -9% (inactive).
As for `CCOc1ccc(OCc2ccc(C(=O)Nc3cccc(C)n3)o2)cc1`, the figure is 9.1% (inactive); as for `CCOC(=O)N1CCN(C(=O)CN(c2ccc(C)c(C)c2)S(=O)(=O)c2ccccc2)CC1`, 0.5% (inactive); as for `CCOc1ccccc1Nc1nnc(SCc2ccc(C(=O)OC)o2)s1`, -4.9% (inactive).
As for `Cc1cc(Nc2ccccc2)n(CCC#N)n1`, the figure is -2.1% (inactive).
Turning to `COc1ccccc1C(=O)C(O)c1ccccc1OC` (configuration not stated), the activation is 4.6% (inactive).
As for `CC(=O)Nn1cc2c(=O)n(C)c(=O)n(C)c2c1`, the figure is -8.2% (inactive); as for `Cc1ccc(OCC(O)CN2CCN(CC(O)COc3ccc(C)cc3Cl)CC2)c(Cl)c1` (configuration not stated), -1.2% (inactive); as for `CC(=O)c1ccc(Oc2cc(C)nc(-n3nc(C)cc3C)n2)cc1`, -75.8% (inactive).
On to `Cn1c2ccccc2c2c(C(=O)N3CCN(c4ccc(F)cc4)CC3)cn(C3CCCC3)c(=O)c21`, for which the activation was -11.3% (inactive).
`CC1(C)OC(=O)N2CCc3ccccc3C21C` (configuration not stated): the activation is 0.2% (inactive).
The same measure for `CC(=O)c1ccc(OCCN2CCOCC2)cc1`: -16.7% (inactive); for `O=C(Cn1cnc2c(nnn2Cc2ccc(F)cc2)c1=O)NCc1ccc2c(c1)OCO2`: -6.6% (inactive).
As for `O=C(COC(=O)c1ccc(S(=O)(=O)N2CCc3ccccc3C2)cc1)NC(=O)NCc1ccco1`, the figure is -0.5% (inactive); as for `COc1cccc(OCc2cc(/C=N/NC(=O)c3nc(Cl)c(Cl)c(N)c3Cl)ccc2OC)c1`, -6.7% (inactive); as for `COc1ccc2c(c1OC)C(=O)N(c1ncn[nH]1)C2`, -7.1% (inactive).
For the compound `C/C(=N\NC(=O)c1ccc(C)cc1)C1C(=O)c2ccccc2C1=O`, the activation was -6.4% (inactive).
As for `NC(=O)COc1ccc2c3c(c(=O)oc2c1)CCCCC3`, the figure is -35% (inactive).
On to `Nc1cc(=O)nc(SCc2ccccc2)n1Cc1ccco1`, for which the activation was -95% (inactive).
With `CCOC(=O)c1c(N=CN(C)C)c(C#N)c2n1CCCC2`, the activation was -8.6% (inactive).
Consider `C/C(=C\C(=O)c1cccnc1)Nc1ccc(C)c(C)c1`, for which the activation is -89.1% (inactive).
As for `COC(=O)c1ccc(NC(=O)Nc2ccc(C)cc2)cc1`, the activation was -1.4% (inactive).
As for `Cc1[nH]c2ccccc2c1C(=O)CSCC(=O)O`, the figure is 4.2% (inactive); as for `CCN(CC)P(=O)(/C(Cl)=C\Nc1c(C)n(C)n(-c2ccccc2)c1=O)N(CC)CC`, 10.1% (inactive); as for `Cc1cccc2cc(CN(Cc3ccc4c(c3)OCO4)Cc3nnnn3C3CCCC3)c(=O)[nH]c12`, 37.5% (active).
As for `CC(C)Nc1nc(N(c2ccccc2)c2ccccc2)nc(-n2ccnc2)n1`, the figure is 3.2% (inactive); as for `CCC(=O)Nc1ccc(S(=O)(=O)NCC2CCCO2)cc1` (configuration not stated), -5.4% (inactive); as for `Cc1ccc(C(=O)Nc2ccc3c(c2)OCO3)cc1S(=O)(=O)N1CCCCC1`, 7.1% (inactive).
As for `C=CCn1c(Cn2nnc3ccccc32)nnc1SCC(=O)N/N=C/c1cc(Br)cc(OC)c1O`, the figure is 1.7% (inactive); as for `CCN(CC(=O)Nc1ccc2c(c1)OCCO2)Cc1cc(=O)oc2cc(C)c(C)cc12`, 54.4% (active); as for `Cc1ccc(CCNC(=O)C2CCN(S(=O)(=O)N3CCCC3)CC2)cc1`, -9.5% (inactive).
For `Cc1ccc2c(Cl)c(C(=O)NCCCn3ccnc3)sc2c1`, the activation was -28.3% (inactive).
The same measure for `Cn1cc([N+](=O)[O-])c(C(=O)Nc2ccc3c(c2)OCCO3)n1`: -36.8% (inactive).
As for `CCOc1ccc(N=C2NC(=O)S/C2=C\c2ccc(O)cc2)cc1`, the figure is 29.2% (active).
For the compound `CCCNS(=O)(=O)c1ccc(CCC(=O)NCc2cccnc2)cc1`, the activation is 34.1% (inactive).
For `Cc1[nH]n(-c2ccc(Cl)cc2)c(=O)c1/C=N/n1c(C)nc2ccccc2c1=O`, the activation was 9.2% (inactive).
The same measure for `COC(=O)c1c(-c2cccs2)csc1NC(=O)CSc1ncnc2sc(C)c(C)c12`: 1.8% (inactive); for `O=C(CS(=O)(=O)c1cn(Cc2cccc(F)c2)c2ccccc12)N1CCCCC1`: -50.1% (inactive); for `CC(=O)c1cc(NC(=O)c2ccccc2)c(=O)oc1/C=C/N(C)C`: 16.1% (inactive).
Consider `Cc1cccc(N=C2NC(=O)CS2)c1C`, for which the activation was -97.1% (inactive).
Regarding `O=C(c1ccc(Cl)cc1)c1ccc(OCC(O)CN2CCCCC2)cc1` (configuration not stated), the activation was -0.9% (inactive).
Regarding `COc1cc(/C=N\NC(=O)C2C(=O)NCC2c2ccccc2)cc(OC)c1O` (configuration not stated), the activation is -1.5% (inactive).
As for `CCn1c(NC(=O)c2ccccc2)c(-c2cccs2)c(=O)c2ccccc21`, the figure is -8.7% (inactive); as for `COc1cccc(C(=O)Nc2ccc(NC(=O)c3ccco3)cn2)c1`, 8.2% (inactive).
The same measure for `COc1ccccc1NC(=O)CSc1nnc(Cn2nnc(-c3ccccc3)n2)n1-c1ccccc1`: 11.3% (inactive).
Consider `CCCC(=O)n1nc(-c2ccccc2)nc1N`, for which the activation is 25.9% (inactive).
The same measure for `O=C(c1ccco1)N1CCN(C(=O)C2c3ccccc3Oc3ccccc32)CC1`: -5.9% (inactive).
As for `CC(CCc1ccccc1)NC(=O)c1ccc(Br)o1` (configuration not stated), the figure is -95.4% (inactive); as for `CC1=NN(C(C)C)C(=O)C1`, 25% (active); as for `O=C(CSCc1ccccc1Cl)NNC(=O)c1ccccc1`, -5.4% (inactive).
As to `CCCc1nc2scc(-c3ccc(C)cc3)c2c(=O)n1N`, the activation is -5.6% (inactive).
As for `CCOC(=O)CSc1nc2c(c(=O)n(C)c(=O)n2C)n1Cc1ccccc1F`, the figure is -0.2% (inactive).

For the origin of these results see PubChem BioAssay AID808 (Columbia University Molecular Screening Center, 2007).
